{"source": "PubChem BioAssay", "note": "Activity calls are given as the source filed them.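 Rule for the calls: active = z-score of at least 1.8 in each of two replicates, scored against plate mean and spread of sample wells; inactive = the rest.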"}
{"assay": "galactose survival enhancers in mitochondrial complex I cybrids – cell-based, galactose medium, ATP luminescence, primary screen (AID 1645843);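 note: positive z means more ATP and so rescue of galactose-driven cybrid death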", "details": "complex I mutant cybrid cells, 72 h, hits give high values"}
{"smiles": "COc1cccc(CN2CCN(C(=O)c3cc4cc(OC)ccc4[nH]3)CC2=O)c1", "z-score": "-0.41 (inactive)"}
{"smiles": "CCCCn1cc(-c2cc(C(=O)N3CCCC3C)c3cccc(C)c3n2)cn1", "note": "(stereo unspecified)", "z-score": "1.28 (inactive)"}
{"smiles": "CNCc1cn(C2CCN(CCC(C)CCCC(C)(C)O)CC2)nn1", "note": "(stereo unspecified)", "z-score": "-0.56 (inactive)"}
{"smiles": "Cc1cccc2ncn(C3CC(C)(C)NC(C)(C)C3)c(=O)c12", "z-score": "-0.515 (inactive)"}
{"smiles": "Cc1cnc(CNC(=O)c2cccc(Nc3ncnc4c3cnn4C)c2)cn1", "z-score": "-0.83 (inactive)"}
{"smiles": "CCCCC1C(=O)N(C)CCN1C(=O)Nc1nnc(C(C)(C)C)s1", "note": "(stereo unspecified)", "z-score": "-0.33 (inactive)"}
{"smiles": "O=C(C1CCCCCC1)N1CCCC(Cn2cc(-c3ccccn3)nn2)C1", "note": "(stereo unspecified)", "z-score": "-0.33 (inactive)"}
{"smiles": "Cc1cccc2c(C(=O)N(C)C(C)C)cc(-c3cnc(C(C)(C)C)nc3)nc12", "z-score": "2.35 (active)"}
{"smiles": "Cc1nsc(NC(=O)N2CCCC2C)n1", "note": "(stereo unspecified)", "z-score": "-0.04 (inactive)"}
{"smiles": "COc1ccc(-c2cccc(C(=O)c3nccn3C)c2)c(C)c1", "z-score": "-0.555 (inactive)"}
{"smiles": "CC(=O)N1CCC(NCCOc2c(C)cccc2Cl)CC1", "z-score": "-0.35 (inactive)"}
{"smiles": "Cc1ccn2cc(C(=O)N(CC(C)C)CC(C)C)nc2c1", "z-score": "-0.515 (inactive)"}
{"smiles": "Cc1cc(C)n(CC(C)n2cnc3cccc(C)c3c2=O)n1", "note": "(stereo unspecified)", "z-score": "0.34 (inactive)"}
{"smiles": "O=c1cc(CCn2cccn2)nc(-c2ccc(CN3CCC[C@@H](O)C3)cc2)[nH]1", "z-score": "-0.025 (inactive)"}
{"smiles": "CCn1cc(-c2cc(C(=O)N3CCN(C)C(=O)C3C)c3ccc(C)cc3n2)cn1", "note": "(stereo unspecified)", "z-score": "-0.19 (inactive)"}
{"smiles": "Cc1nsc(NC(=O)N2CCC(N)CC2)n1", "z-score": "0.04 (inactive)"}
